# In the supplement of paper PMC10849652:
# Targets with a hit are over-represented here; the source holds about 8,800 in all. About 0.5% of all pairs of compound and target were hits. A number with no mark means an inactive call.
# Tests used:
# Experiment in all cases: log2 fold change, soluble protein after heating vs DMSO (PISA); higher = thermal stabilisation; K562 lysate, 10 uM; active = over 0.2 and 3.5 SD of the protein, either way, in both replicates (recomputed)
# [1] = compound: C1=CC=C(C=C1)[C@H](COC2=CC3=C(C=C2)NC(=O)N3)NC(=O)C4=CC=CN(C4=O)CC5=CC(=C(C=C5)F)F
# In short: (§1)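 Pellets of K562 cells were dounce-homogenised in PBS pH 7.4 with 1 mM MgCl2, and the crude extract was held at 1 mg/mL protein for a 30 min treatment with 10 μM compound. Aliquots were heated for 3 min over 48°C-58°C and pooled before NP-40 was added to 0.5% at 4°C. The supernatant from 21,000xg for 90 min was quantified by TMTpro 16plex LC-MS/MS with channel sums equalised. Values are reported from duplicates as log-two fold change in thermal stability relative to solvent controls.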
# [2] = compound: CC1=C(SC2=C1C(=N[C@H](C3=NN=C(N32)C)CC(=O)N)C4=CC=C(C=C4)Cl)C
# In short: as §1
# [3] = compound: CC1=C2C(=CC=C1)N=C(N(C2=O)C3=CC=CC=C3C)CN4C=NC5=C(N=CN=C54)N
# In short: as §1
# [4] = compound: Cc1sc2c(c1C)C(c1ccc(Cl)cc1)=N[C@@H](CC(=O)OC(C)(C)C)c1nnc(C)n1-2
# In short: as §1
# [5] = compound: c1ccc([C@@H]2C[C@H]2NC2CCNCC2)cc1
# In short: as §1
# Sequence of UniProt Q1ED39 (Q1ED39 whole entry, looked up): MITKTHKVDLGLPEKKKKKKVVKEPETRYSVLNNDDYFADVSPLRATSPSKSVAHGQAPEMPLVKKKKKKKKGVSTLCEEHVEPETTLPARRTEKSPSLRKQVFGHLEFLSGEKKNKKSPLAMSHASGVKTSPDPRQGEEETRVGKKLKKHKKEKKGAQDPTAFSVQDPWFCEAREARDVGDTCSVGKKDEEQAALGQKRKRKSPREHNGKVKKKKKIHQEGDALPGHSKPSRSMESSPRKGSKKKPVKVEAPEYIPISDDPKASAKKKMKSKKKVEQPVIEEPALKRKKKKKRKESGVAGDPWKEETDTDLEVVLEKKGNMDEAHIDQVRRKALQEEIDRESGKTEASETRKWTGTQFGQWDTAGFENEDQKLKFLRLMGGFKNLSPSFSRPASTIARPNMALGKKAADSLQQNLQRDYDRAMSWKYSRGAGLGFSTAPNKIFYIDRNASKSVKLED
# Sequence of UniProt P28838 (P28838 whole entry, looked up): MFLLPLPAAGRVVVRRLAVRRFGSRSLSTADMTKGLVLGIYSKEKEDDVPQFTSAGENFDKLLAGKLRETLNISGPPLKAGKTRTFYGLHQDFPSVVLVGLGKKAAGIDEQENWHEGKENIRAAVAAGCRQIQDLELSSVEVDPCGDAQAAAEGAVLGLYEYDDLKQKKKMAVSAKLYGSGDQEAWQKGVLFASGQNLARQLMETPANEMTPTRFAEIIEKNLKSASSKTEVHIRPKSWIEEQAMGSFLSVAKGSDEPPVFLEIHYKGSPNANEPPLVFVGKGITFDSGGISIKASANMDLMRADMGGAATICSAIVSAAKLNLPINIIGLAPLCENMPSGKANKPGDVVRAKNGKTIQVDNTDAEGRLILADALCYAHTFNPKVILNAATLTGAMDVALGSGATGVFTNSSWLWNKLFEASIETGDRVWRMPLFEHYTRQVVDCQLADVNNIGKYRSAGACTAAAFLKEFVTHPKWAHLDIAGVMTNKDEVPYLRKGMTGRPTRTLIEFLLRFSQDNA
# Sequence of UniProt Q9Y4W2 (Q9Y4W2 whole entry, looked up): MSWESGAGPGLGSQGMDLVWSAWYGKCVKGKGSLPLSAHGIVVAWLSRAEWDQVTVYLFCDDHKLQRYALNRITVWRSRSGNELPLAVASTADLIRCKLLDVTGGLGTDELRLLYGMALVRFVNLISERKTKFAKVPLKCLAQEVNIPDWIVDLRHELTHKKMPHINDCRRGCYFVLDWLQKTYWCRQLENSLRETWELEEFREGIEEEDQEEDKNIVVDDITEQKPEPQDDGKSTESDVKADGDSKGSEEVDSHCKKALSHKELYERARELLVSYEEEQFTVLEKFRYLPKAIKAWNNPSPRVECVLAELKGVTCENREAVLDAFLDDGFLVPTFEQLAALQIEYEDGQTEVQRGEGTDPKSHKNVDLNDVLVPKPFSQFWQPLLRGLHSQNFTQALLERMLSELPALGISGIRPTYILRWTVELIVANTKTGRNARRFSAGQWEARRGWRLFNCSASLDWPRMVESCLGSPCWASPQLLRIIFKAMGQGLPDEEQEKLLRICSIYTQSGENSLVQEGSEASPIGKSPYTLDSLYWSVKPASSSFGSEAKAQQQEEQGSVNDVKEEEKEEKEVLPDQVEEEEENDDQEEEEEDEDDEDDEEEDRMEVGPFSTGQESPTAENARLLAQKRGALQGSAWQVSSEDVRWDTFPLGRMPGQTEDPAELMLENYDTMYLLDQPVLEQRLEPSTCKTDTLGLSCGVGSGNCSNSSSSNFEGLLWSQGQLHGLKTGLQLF
# Sequence of UniProt Q53G59 (Q53G59 whole entry, looked up): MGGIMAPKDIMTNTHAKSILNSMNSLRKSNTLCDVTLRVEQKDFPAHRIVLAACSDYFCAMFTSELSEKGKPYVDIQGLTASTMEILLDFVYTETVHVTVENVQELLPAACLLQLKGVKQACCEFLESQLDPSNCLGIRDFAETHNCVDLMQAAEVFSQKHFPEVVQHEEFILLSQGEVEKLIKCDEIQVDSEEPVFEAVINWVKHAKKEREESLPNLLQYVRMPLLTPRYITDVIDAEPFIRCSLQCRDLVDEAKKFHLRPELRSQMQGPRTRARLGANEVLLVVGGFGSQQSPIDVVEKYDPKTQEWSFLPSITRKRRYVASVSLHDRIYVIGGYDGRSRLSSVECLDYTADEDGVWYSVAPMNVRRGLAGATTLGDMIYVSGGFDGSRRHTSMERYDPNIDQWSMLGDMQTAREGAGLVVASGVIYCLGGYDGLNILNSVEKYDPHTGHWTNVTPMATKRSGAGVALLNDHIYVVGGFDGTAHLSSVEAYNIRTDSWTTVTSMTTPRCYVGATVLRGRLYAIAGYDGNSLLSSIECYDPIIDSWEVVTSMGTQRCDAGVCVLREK
# Sequence of UniProt P27361 (P27361 whole entry, looked up): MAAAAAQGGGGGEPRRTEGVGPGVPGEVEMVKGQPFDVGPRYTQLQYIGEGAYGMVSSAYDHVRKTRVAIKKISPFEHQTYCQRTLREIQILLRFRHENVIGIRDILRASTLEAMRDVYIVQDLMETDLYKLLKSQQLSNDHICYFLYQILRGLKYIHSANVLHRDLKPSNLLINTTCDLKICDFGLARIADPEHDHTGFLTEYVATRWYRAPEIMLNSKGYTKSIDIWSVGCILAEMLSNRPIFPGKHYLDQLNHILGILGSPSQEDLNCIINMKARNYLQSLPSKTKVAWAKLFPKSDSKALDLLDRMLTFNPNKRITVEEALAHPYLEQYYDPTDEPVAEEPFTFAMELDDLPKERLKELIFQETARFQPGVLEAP
# Sequence of UniProt Q9BTE3 (Q9BTE3 whole entry, looked up): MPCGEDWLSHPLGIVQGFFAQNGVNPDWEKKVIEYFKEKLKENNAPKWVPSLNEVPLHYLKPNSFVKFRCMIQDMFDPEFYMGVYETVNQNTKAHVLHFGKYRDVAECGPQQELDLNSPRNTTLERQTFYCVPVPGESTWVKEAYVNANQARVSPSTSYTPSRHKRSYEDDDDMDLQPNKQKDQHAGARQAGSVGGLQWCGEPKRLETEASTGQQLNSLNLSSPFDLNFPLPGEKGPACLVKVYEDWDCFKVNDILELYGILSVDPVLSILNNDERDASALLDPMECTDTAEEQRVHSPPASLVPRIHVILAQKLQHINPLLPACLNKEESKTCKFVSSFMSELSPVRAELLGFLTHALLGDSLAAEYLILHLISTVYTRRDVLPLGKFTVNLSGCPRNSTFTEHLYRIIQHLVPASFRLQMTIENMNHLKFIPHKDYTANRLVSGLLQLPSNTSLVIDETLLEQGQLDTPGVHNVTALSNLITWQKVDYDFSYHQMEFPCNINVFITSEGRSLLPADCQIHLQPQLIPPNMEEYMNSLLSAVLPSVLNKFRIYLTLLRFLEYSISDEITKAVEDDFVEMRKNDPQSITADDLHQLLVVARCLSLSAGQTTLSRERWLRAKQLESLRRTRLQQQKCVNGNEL
# Sequence of UniProt Q9NSK0 (Q9NSK0 whole entry, looked up): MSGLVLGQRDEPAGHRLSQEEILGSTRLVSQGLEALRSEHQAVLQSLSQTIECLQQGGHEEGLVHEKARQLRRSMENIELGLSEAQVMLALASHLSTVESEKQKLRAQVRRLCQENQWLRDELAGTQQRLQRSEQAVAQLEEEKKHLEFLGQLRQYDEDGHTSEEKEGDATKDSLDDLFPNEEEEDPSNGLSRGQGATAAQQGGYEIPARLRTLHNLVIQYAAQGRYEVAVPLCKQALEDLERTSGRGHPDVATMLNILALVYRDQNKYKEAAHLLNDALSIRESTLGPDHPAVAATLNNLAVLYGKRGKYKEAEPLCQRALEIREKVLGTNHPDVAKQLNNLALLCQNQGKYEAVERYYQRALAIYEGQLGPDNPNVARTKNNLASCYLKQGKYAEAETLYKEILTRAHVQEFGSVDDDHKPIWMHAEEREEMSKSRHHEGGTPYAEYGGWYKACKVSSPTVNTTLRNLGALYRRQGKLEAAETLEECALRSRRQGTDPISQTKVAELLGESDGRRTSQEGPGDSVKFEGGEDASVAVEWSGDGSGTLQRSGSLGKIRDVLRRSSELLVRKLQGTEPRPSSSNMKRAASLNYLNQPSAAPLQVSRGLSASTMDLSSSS
# Sequence of UniProt Q8WV92 (Q8WV92 whole entry, looked up): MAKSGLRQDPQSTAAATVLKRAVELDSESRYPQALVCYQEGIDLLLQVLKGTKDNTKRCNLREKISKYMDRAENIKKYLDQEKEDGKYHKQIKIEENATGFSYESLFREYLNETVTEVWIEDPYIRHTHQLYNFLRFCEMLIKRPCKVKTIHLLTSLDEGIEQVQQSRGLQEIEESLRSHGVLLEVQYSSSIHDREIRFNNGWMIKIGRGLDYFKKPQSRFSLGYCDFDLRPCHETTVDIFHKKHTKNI
# Sequence of UniProt Q12851 (Q12851 whole entry, looked up): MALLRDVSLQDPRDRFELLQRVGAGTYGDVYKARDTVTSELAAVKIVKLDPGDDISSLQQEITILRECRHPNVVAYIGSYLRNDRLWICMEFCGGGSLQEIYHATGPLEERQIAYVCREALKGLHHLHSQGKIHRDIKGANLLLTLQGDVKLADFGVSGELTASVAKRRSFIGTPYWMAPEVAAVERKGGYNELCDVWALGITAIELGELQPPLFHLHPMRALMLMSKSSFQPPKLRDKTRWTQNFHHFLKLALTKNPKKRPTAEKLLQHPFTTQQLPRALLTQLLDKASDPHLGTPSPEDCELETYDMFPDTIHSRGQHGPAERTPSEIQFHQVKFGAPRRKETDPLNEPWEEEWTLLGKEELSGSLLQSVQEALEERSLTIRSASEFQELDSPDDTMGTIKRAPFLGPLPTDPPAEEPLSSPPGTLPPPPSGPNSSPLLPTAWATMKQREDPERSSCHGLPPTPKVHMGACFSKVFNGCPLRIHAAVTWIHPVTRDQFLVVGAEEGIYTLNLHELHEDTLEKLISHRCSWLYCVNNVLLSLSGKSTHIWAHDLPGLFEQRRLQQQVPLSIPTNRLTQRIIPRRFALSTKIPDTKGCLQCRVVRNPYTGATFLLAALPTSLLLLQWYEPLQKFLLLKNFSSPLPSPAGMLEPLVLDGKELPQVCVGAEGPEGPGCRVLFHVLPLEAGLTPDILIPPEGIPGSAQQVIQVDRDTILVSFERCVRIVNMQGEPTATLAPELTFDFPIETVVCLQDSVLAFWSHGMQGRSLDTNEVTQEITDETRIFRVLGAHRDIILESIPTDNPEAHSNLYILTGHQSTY
Target,log2 fold change [1],log2 fold change [2],log2 fold change [3],log2 fold change [4],log2 fold change [5]
MAPK14 isoform 2 (UniProt Q16539),0.008,-0.053,0.014,-0.028,0.154
LRRC7 (UniProt Q96NW7),-0.001,-0.047,-0.309,0,-0.001
MAP4 isoform 5 (UniProt P27816),-0.065,0.099,0.163,0.181,–
MAP4K2 (UniProt Q12851),-0.088,0.053,0.022,-0.13,-0.087
LAS1L (UniProt Q9Y4W2),-0.002,0,-0.023,0.02,-0.026
KNOP1 (UniProt Q1ED39),0.078,0.029,0.177,-0.162,0.032
KRI1 (UniProt Q8N9T8),0.053,0.043,0.027,-0.048,-0.039
MAPK6 (UniProt Q16659),0.062,-0.015,-0.016,-0.001,-0.037
MRPL10 isoform 2 (UniProt Q7Z7H8),-0.053,0.097,0.023,-0.026,0.016
MCMBP isoform 2 (UniProt Q9BTE3),0.045,0.02,0.007,0.018,–
MAPK3 (UniProt P27361),0.008,0.006,-0.05,0.036,-0.048
LRPPRC (UniProt P42704),-0.067,0.043,0.049,0.039,0.122
KSR1 (UniProt Q8IVT5),-0.081,-0.024,0.035,0.035,0.242 (active)
MED13L (UniProt Q71F56),-0.034,0.029,0.028,-0.095,0.014
MED12 isoform 2 (UniProt Q93074),0.013,-0.024,-0.019,0.042,0.031
MAPK12 (UniProt P53778),0.029,0.068,-0.015,-0.002,0.307
KNL1 (UniProt Q8NG31),0.009,0.003,-0.004,-0.03,-0.001
LAP3 (UniProt P28838),-0.043,0.021,-0.139,-0.056,-0.285
MITD1 (UniProt Q8WV92),-0.036,-0.038,-0.015,-0.026,0.117
LLGL1 (UniProt Q15334),0.038,0.052,0.024,-0.056,0.074
KLHL12 isoform 2 (UniProt Q53G59),0.152,-0.049,-0.013,0.161,–
KLC4 isoform 3 (UniProt Q9NSK0),0.011,0.004,-0.003,0.01,0.014
MINK1 (UniProt Q8N4C8),0.069,0.092,-0.149,-0.066,0.086
KLC1 isoform 10 (UniProt Q07866),-0.094,-0.063,–,–,–
LZTS1 (UniProt Q9Y250),-0.082,0.049,0.065,-0.628,0.324
